High-throughput results: PubChem, The Scripps Research Institute Molecular Screening Center
hcDAF-12 act – H. contortus DAF-12 activation, primary screen. AID 652067. 370,000 tested, 1.4% active. activation, % at 6.8 µM. HEK293 hcDAF-12 lit1-tk-luc reporter, luminescence; 0% DMSO, 100% Δ7-dafachronic acid;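 active = activation above the mean of all tested compounds plus 3 SD, cut at about 5.5% in these data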;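 note: 100% = response to 3 µM Δ7-dafachronic acid high control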
DAX1 inh-1 – inhibitors of DAX1 repression of SF-1 activated StAR promoter; HEK293T StAR-luciferase reporter, SF-1/DAX-1 repression relief; inhibition, % at 6.8 µM; 370,000 tested, 1.1% active; AID 652010;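 active = inhibition above the mean over all tested compounds plus 3 SD, cut at about 3.6% in these data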;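 note: 0% = DAX-1 cells with DMSO and 100% = cells lacking DAX-1 with DMSO; higher inhibition means more luminescence from relief of DAX-1 repression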
ssDAF-12 act – activators of S. stercoralis DAF-12 nuclear receptor; activation, % at 6.8 µM; HEK293 ssDAF-12/GRIP1 lit1-tk-luc reporter, luminescence; % of 3 µM dafachronic acid response; 370,000 tested, 1% active;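 active = activation above the mean over all tested compounds plus 3 SD, cut at about 0.9% in these data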;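 note: 0% = DMSO-only wells and 100% = 3 µM delta7-dafachronic acid wells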
hgDAF-12 ag – activates the H. glycines DAF-12 receptor ligand-binding domain; activation, % at 6.8 µM; HEK293 GAL4-hgDAF12 UAS-luciferase reporter, agonist luminescence; normalized to butyrate control; 370,000 tested, 1.8% active;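 active = activation above a cutoff set at the mean of all screened compounds plus 3 SD, cut at about 10% in these data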;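 note: 0% = DMSO wells and 100% = sodium butyrate wells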
DAX1 inh-2 – NR0B1 (DAX1) inhibition. P51843. HEK293 Gal4-DAX1 luciferase reporter, luminescence. inhibition, % at 6.75 µM. 340,000 tested, 0.99% active;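 active = inhibition above the mean over all tested compounds plus 3 SD, cut at about 4.2% in these data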;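 note: 0% = DAX1-transfected cells with DMSO and 100% = empty-vector control cells with DMSO; inhibition shows as a rise in luminescence from relieved DAX1 repression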
Target sequence (P51843 207-470 limits assumed): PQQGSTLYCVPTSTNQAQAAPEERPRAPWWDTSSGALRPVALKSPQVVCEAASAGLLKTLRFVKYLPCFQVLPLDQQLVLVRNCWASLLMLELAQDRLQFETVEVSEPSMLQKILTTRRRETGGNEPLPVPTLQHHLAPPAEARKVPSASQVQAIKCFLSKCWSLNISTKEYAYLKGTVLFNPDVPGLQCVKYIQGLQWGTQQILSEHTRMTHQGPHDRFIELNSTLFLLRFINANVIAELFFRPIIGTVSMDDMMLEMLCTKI
The depositor's hits bear a star. A selection: hits, their analogues and other compounds. The true share with any hit is near 4.1%.

`O=C(CNS(=O)(=O)c1ccc(F)cc1)N1CCN(c2ccccn2)CC1` gave hcDAF-12 act 1, DAX1 inh-1 -2, ssDAF-12 act -1 and hgDAF-12 ag 0.
For O=C(N/N=C/c1ccc(Cl)cc1Cl)c1ccc2nc[nH]c2c1 the results were hcDAF-12 act -1, DAX1 inh-1 -1, ssDAF-12 act -1, hgDAF-12 ag 0 and DAX1 inh-2 0.
CC[C@H](CCCc1ccccc1OC)CCS(=O)(=O)N(C)C was read as hcDAF-12 act -2, DAX1 inh-1 -2, ssDAF-12 act -2 and hgDAF-12 ag -1.
COc1ccc(CC(=O)N2N=C(C)CC2(O)C(F)(F)F)cc1OC (centres undefined) was read as hcDAF-12 act 0, DAX1 inh-1 -1, ssDAF-12 act -2, hgDAF-12 ag 0 and DAX1 inh-2 0.
CCOc1cccc(C(=O)Nc2ccc3[nH]ncc3c2)c1 was read as hcDAF-12 act 5, DAX1 inh-1 3, ssDAF-12 act -1, hgDAF-12 ag 13* and DAX1 inh-2 1.
COCCn1c(SCC(=O)Nc2ccc(C)cc2C)nc2c(oc3ccccc32)c1=O was read as hcDAF-12 act 0, DAX1 inh-1 -1, ssDAF-12 act 0.9*, hgDAF-12 ag -1 and DAX1 inh-2 0.
Screening COc1ccc(Cc2nc(-c3cccs3)no2)cc1 returned hcDAF-12 act 0, DAX1 inh-1 1, ssDAF-12 act -1, hgDAF-12 ag 11* and DAX1 inh-2 0.
Screening CC(C)C[C@H]1COc2cc(F)ccc2S(=O)(=O)N1C returned hcDAF-12 act -4, DAX1 inh-1 -1, ssDAF-12 act 0 and hgDAF-12 ag -2.
For Cc1cccc(C(=O)Nc2ccccc2SCC(=O)Nc2ccc(C)c(Cl)c2)c1 the results were hcDAF-12 act 6.5*, DAX1 inh-1 0, ssDAF-12 act 0, hgDAF-12 ag 5 and DAX1 inh-2 1.
`O=C(CC(=O)c1ccccc1)Nc1ccccc1` gave hcDAF-12 act 2, DAX1 inh-1 1, ssDAF-12 act 0, hgDAF-12 ag 6 and DAX1 inh-2 4.5*.
Screening COc1ccccc1NC(=O)C/C(C)=N/NC(=O)c1ccccn1 returned hcDAF-12 act 4, DAX1 inh-1 2, ssDAF-12 act 0, hgDAF-12 ag 13* and DAX1 inh-2 3.
For CC(C)c1ccc(NCCC(=O)c2cccs2)cc1 the results were hcDAF-12 act 1, DAX1 inh-1 0, ssDAF-12 act -2, hgDAF-12 ag 7 and DAX1 inh-2 4.
O=C(Cc1ccccc1F)Nc1ccc(S(=O)(=O)N2CCCCC2)cc1 was read as hcDAF-12 act -1, DAX1 inh-1 -1, ssDAF-12 act -1, hgDAF-12 ag 0 and DAX1 inh-2 0.
For Cc1cc(C)c(C)c(S(=O)(=O)Nc2ccccc2C(=O)O)c1C the results were hcDAF-12 act 1, DAX1 inh-1 0, ssDAF-12 act -1, hgDAF-12 ag -2 and DAX1 inh-2 4.9*.
Screening O=S(=O)(NCc1csc(-c2cccnc2)n1)c1cccs1 returned hcDAF-12 act 0, DAX1 inh-1 1, ssDAF-12 act 0.9*, hgDAF-12 ag 3 and DAX1 inh-2 0.
CC1(c2nnnn2Cc2ccccc2)CCSCC(=O)N1Cc1cccs1 (centres undefined) was read as hcDAF-12 act 0, DAX1 inh-1 0, ssDAF-12 act -1 and hgDAF-12 ag -1.
O=C(O)C1CC=CCC1C(=O)Nc1ccccc1C(=O)N1CCN(c2ccc(Cl)cc2)CC1 (centres undefined) was read as hcDAF-12 act -1, DAX1 inh-1 1, ssDAF-12 act 0 and hgDAF-12 ag -2.
For CCCCN(C)CCNC(=O)c1ccc(Cn2c(=S)[nH]c3ccc(Br)cc3c2=O)cc1 the results were hcDAF-12 act 0, DAX1 inh-1 4.0*, ssDAF-12 act -1, hgDAF-12 ag 0 and DAX1 inh-2 0.
`Cc1cccc(N2CCN(C(=O)CN3C(=O)NC(C)(C)C3=O)CC2)c1C` gave hcDAF-12 act -1, DAX1 inh-1 0, ssDAF-12 act -1, hgDAF-12 ag 0 and DAX1 inh-2 1.
C/C(=N\NC(=O)c1ccc2c(c1)OCCO2)c1ccccc1 was read as hcDAF-12 act -1, DAX1 inh-1 0, ssDAF-12 act 0, hgDAF-12 ag 8 and DAX1 inh-2 2.
For COC(=O)N[C@H](C(=O)N[C@@H](Cc1ccccc1)[C@@H](O)CN(Cc1ccc(-c2ccccn2)cc1)NC(=O)[C@@H](NC(=O)OC)C(C)(C)C)C(C)(C)C the results were hcDAF-12 act -3, DAX1 inh-1 -1, ssDAF-12 act -1 and hgDAF-12 ag 1.
For COCCN(Cc1cc2cc(C)ccc2n2nnnc12)C(=S)Nc1ccc(C)cc1 the results were hcDAF-12 act -1, DAX1 inh-1 0, ssDAF-12 act -1, hgDAF-12 ag 2 and DAX1 inh-2 4.6*.
For CCN(CC)CCCNC(=O)c1cc2c(=O)n(C)c3ccccc3c2n1C the results were hcDAF-12 act 3, DAX1 inh-1 3, ssDAF-12 act 0, hgDAF-12 ag 3 and DAX1 inh-2 7.5*.
For Cc1ccc(-c2c[n+](CC(=O)Nc3ccccc3C)c3n2CCC3)cc1 the results were hcDAF-12 act 1, DAX1 inh-1 0, ssDAF-12 act -2, hgDAF-12 ag -1 and DAX1 inh-2 4.3*.
Screening Cc1ccc2[nH]c(=O)c(C3C(C#N)=C(N)Oc4c3ccc3cccnc43)cc2c1 (centres undefined) returned hcDAF-12 act 3, DAX1 inh-1 1, ssDAF-12 act 1.1*, hgDAF-12 ag 5 and DAX1 inh-2 1.
For CC(=O)NNc1nc2ccccc2s1 the results were hcDAF-12 act 3, DAX1 inh-1 0, ssDAF-12 act 0, hgDAF-12 ag 0 and DAX1 inh-2 3.
For Cc1cc(C)c(NC(=O)COc2nncc3ccccc23)c(C)c1 the results were hcDAF-12 act 1, DAX1 inh-1 0, ssDAF-12 act 1.6*, hgDAF-12 ag -2 and DAX1 inh-2 0.
`COc1ccc(-c2nc(CN3CCN(Cc4cccc(F)c4)CC3)c(C)o2)cc1` gave hcDAF-12 act 2, DAX1 inh-1 0, ssDAF-12 act -1, hgDAF-12 ag 1 and DAX1 inh-2 0.
Cc1oc2c(c(C)nn2-c2ccccc2)c(=O)c1Cl was read as hcDAF-12 act 0, DAX1 inh-1 0, ssDAF-12 act -2 and hgDAF-12 ag -2.
O=c1nc(/C=C/c2ccc(O)c(O)c2)oc2ccccc12 was read as DAX1 inh-2 4.8*.
